For 20 molecules, growth inhibition, inhibition and outcome results are on record in PubChem BioAssay.

The nature of experiment [1]: antimalarial activity against Dd2 strain (AID 2302;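 active = growth inhibition above 50% at the single 2 µM test dose, taken to imply half-maximal potency below 2 µM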;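 also: 0% = DMSO untreated growth and 100% = chloroquine plus artemisinin killed control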). The conditions noted are these: P. falciparum Dd2 in RBCs, LDH growth readout, 72 h; at 2 µM; stronger effect = higher value.
Experiment [2] is described as follows: HepG2 cytotoxicity, primary screen, cytotoxicity control for P. falciparum antimalarial project, cell-based, ATP luminescence (AID 2303;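 active = inhibition above 50%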;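 also: 0% = DMSO wells and 100% = digitonin-killed cells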). To be noted: HepG2 viability, 24-48 h, at 10 µM, stronger effect = higher value.
For experiment [3], the target named is L-lactate dehydrogenase (Plasmodium falciparum (isolate CDC / Honduras)) (UniProt Q27743). Kind of experiment: PfLDH activity inhibition – cell lysate, 3D7 strain, counter-screen for P. falciparum growth inhibition project (AID 2304).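 Also: 0% = vehicle and 100% = reference inhibitor.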 To be noted: P. falciparum 3D7 crude extract, LDH APAD/NBT absorbance; at 2 µM; stronger effect = higher value. In general terms: The purpose of a counterscreen is to sort out artefacts and off-target activity.
Chain of L-lactate dehydrogenase (Plasmodium falciparum (isolate CDC / Honduras)) (Q27743 whole entry, looked up): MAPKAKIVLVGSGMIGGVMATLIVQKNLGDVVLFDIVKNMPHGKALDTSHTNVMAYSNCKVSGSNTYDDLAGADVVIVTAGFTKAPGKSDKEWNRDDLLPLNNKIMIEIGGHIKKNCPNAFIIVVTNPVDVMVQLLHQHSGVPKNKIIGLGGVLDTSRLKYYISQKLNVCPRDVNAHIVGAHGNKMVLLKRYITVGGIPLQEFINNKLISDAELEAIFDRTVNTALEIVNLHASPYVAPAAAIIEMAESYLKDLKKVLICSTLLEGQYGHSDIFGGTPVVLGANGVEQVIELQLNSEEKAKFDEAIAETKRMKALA

Experiment [4] in a line: inhibition of 3D7 malaria parasite growth – strain 3D7 (AID 2306).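 Also: 0% = DMSO wells and 100% = chloroquine plus artemisinin control wells.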 The conditions noted are these: P. falciparum 3D7 erythrocytic growth, LDH absorbance, 72 h; at 2 µM; stronger effect = higher value.
For experiment [5], the target named is Calcium-dependent protein kinase 1 (Plasmodium falciparum (isolate 3D7)) (UniProt P62344). Kind of experiment: PfCDPK1 kinase inhibitors, biochemical, TCAMS library (AID 1159585; cut-off not given, nearly all actives have IC50 up to about 0.98 µM;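 also: inhibitors leave more ATP so luminescence rises with inhibition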). The conditions noted are these: recombinant PfCDPK1, Kinase-Glo ATP depletion luminescence. A general note: Kinase-Glo measures the ATP left after a reaction by luminescence.
Chain of Calcium-dependent protein kinase 1 (Plasmodium falciparum (isolate 3D7)) (P62344 whole entry, looked up): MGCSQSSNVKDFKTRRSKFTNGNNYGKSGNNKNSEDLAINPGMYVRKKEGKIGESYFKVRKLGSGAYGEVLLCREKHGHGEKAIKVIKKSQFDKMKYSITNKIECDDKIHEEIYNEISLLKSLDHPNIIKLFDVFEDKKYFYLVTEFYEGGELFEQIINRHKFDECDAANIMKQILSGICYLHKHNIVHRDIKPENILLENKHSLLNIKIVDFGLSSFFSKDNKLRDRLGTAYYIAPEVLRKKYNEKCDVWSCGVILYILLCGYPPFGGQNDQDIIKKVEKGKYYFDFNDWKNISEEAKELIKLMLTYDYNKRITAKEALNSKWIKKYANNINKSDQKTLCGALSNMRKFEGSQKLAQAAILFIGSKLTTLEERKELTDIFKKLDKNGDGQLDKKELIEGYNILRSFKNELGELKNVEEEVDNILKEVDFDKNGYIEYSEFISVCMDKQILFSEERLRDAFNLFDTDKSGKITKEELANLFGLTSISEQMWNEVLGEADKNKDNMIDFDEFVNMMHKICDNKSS
Experiment [6] deals with Plasmodium falciparum protein kinase 6 (PK6, PF3D7_1337100) (UniProt Q8IDW1). Description: PfPK6 kinase inhibitors, biochemical, TCAMS library (AID 1159586). To be noted: recombinant PfPK6, Kinase-Glo ATP depletion luminescence.
Chain of Plasmodium falciparum protein kinase 6 (PK6, PF3D7_1337100) (Q8IDW1 1-305): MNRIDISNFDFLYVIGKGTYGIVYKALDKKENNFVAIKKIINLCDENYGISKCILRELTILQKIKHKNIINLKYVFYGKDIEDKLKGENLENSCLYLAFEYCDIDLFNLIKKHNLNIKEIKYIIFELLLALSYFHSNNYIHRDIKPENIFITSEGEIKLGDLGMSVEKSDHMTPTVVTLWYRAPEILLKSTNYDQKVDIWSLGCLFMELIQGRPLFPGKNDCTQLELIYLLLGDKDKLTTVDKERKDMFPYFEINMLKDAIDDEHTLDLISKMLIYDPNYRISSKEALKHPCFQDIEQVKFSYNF
For experiment [7], the target named is Protein kinase 7 (PK7), Plasmodium falciparum 3D7 (PF3D7_0213400) (UniProt Q7YTF7). Description: inhibition of Plasmodium PK7 catalytic activity – biochemical, TCAMS antimalarial set, Kinase-Glo luminescence (AID 1159587). The conditions noted are these: recombinant PfPK7, Kinase-Glo ATP depletion luminescence.
Chain of Protein kinase 7 (PK7), Plasmodium falciparum 3D7 (PF3D7_0213400) (Q7YTF7 1-343): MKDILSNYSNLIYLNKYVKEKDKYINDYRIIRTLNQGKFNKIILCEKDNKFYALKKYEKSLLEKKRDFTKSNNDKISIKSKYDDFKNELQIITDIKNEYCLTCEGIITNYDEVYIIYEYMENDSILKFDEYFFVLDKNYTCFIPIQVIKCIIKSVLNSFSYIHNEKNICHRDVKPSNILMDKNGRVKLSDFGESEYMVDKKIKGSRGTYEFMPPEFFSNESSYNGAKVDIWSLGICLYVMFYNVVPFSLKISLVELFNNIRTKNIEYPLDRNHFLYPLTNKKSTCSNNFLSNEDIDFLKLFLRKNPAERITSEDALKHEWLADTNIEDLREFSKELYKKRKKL
Experiment [8] addresses Calcium-dependent protein kinase 4 (Plasmodium falciparum (isolate 3D7)) (UniProt Q8IBS5). Description: PfCDPK4 kinase inhibitors, biochemical, TCAMS library (AID 1159588; cut-off not given, nearly all actives have IC50 up to about 0.91 µM). The conditions noted are these: recombinant PfCDPK4, Kinase-Glo ATP depletion luminescence.

Each structure is given as a SMILES string. A number with no mark means an inactive call. For some of these results: Measured potencies and affinities stand elsewhere. The source made the active and inactive calls. Unless noted, no rule for the calls is given here.

Chain of Calcium-dependent protein kinase 4 (Plasmodium falciparum (isolate 3D7)) (Q8IBS5 whole entry, looked up): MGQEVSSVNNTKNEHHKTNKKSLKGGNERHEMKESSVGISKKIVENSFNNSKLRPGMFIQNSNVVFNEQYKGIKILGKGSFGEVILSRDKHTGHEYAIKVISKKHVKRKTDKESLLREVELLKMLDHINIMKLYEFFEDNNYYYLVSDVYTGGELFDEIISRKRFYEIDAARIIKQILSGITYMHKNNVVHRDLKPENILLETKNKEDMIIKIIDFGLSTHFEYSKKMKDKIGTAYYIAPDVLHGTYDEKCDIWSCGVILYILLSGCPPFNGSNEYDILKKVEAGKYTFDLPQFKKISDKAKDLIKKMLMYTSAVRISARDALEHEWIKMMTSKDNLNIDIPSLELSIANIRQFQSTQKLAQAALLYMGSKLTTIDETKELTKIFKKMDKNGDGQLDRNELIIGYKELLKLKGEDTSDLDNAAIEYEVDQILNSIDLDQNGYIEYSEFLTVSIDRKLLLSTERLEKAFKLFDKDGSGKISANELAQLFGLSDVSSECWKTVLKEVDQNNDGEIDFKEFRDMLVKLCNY

As usually defined, the inhibition is the relative decrease from the control value, in per cent. Turning to `CN(C)CCN(Cc1ccc(-c2ccc(CNCCc3ccccc3)cc2)nc1)C(=O)CCC1CCCC1`, the growth inhibition is 89% (active) in experiment [1] and 96% (active) in experiment [4]. The inhibition was 98% (active) in experiment [2] and -3% in experiment [3]. For the same molecule, the outcome in experiment [5], in experiment [6], in experiment [7] and in experiment [8] was inactive.
Consider `CC(=O)c1cccc(Nc2nc3c(C#N)c(OCc4cc(Cl)cc(Cl)c4)ccc3[nH]2)c1`, for which the growth inhibition was 45% in experiment [1] and 86% (active) in experiment [4]. The figures for the inhibition in experiment [2] and in experiment [3] were 29% and 0%, respectively. For the same molecule, the outcome in experiment [5], in experiment [6], in experiment [7] and in experiment [8] was inactive.
As to `O=C(NCc1ccc(F)cc1)Nc1ccc(-c2cccc(-c3nc4ccc(F)cc4[nH]3)c2)cc1`, the figures for the growth inhibition in experiment [1] and in experiment [4] were 99% (active) and 100% (active), respectively. The inhibition in experiment [2] was 31%; in experiment [3], -1%. Moreover, the outcome in experiment [5], in experiment [6], in experiment [7] and in experiment [8] was inactive.
For `Cc1cc(SC(C)(C)C)cc2c(Cl)c(C(N)=O)cnc12`, the growth inhibition in experiment [1] and in experiment [4] was 98% (active) in each case. Moreover, the inhibition in experiment [2] was 83% (active); in experiment [3] it was 0%. Moreover, the outcome in experiment [5], in experiment [6], in experiment [7] and in experiment [8] was inactive.
Regarding `CC(N)(Cc1ccc(O)cc1)c1nn[nH]n1` (stereo not given), the growth inhibition is 2% in experiment [1] and 93% (active) in experiment [4]. Moreover, the inhibition in experiment [2] is 7%; in experiment [3] it was 4%. Also, the result in experiment [5], in experiment [6], in experiment [7] and in experiment [8] was inactive.
In the case of `Cc1ccc(C2(CN3CCC(NC(=O)c4ccn[nH]4)CC3)CCCCC2)cc1`, the growth inhibition in experiment [1] was 96% (active); in experiment [4] it was 97% (active). Also, the figures for the inhibition in experiment [2] and in experiment [3] were -6% and -3%, respectively. The result in experiment [5], in experiment [6], in experiment [7] and in experiment [8] was inactive.
As to `CC(C)NCc1ccc(-c2cccc(CN3CCC(c4ccccc4)CC3)c2)c(C(=O)NCC2CCCCC2)c1`, the growth inhibition in experiment [1] is 76% (active); in experiment [4] it was 98% (active). In addition, the inhibition was 42% in experiment [2] and -5% in experiment [3]. The outcome in experiment [5], in experiment [6], in experiment [7] and in experiment [8] was inactive.
With `COc1cc(Nc2ccnc3ccc(C(F)(F)F)cc23)ccc1OCCCc1ccccc1`, the growth inhibition was 51% (active) in experiment [1] and 99% (active) in experiment [4]. For the same molecule, the inhibition in experiment [2] was 11%; in experiment [3] it was -10%. The outcome in experiment [5], in experiment [6], in experiment [7] and in experiment [8] was inactive.
Take `Oc1ccc(CCNCc2ccc(OCc3ccccc3)c(OCc3ccccc3)c2)cc1`: the growth inhibition was 9% in experiment [1] and 88% (active) in experiment [4]. The results for the inhibition in experiment [2] and in experiment [3] were 31% and -3%, respectively. The outcome in experiment [5], in experiment [6], in experiment [7] and in experiment [8] was inactive.
For `COc1ccc2nccc(N3CCN(CCNCc4ccc5c(n4)NC(=O)CO5)CC3)c2c1`, the growth inhibition in experiment [1] was 5%; in experiment [4], 92% (active). The inhibition in experiment [2] was 18%; in experiment [3] it was 5%. For the same molecule, the outcome in experiment [5], in experiment [6], in experiment [7] and in experiment [8] was inactive.
Regarding `CC(C)(C)c1ccc(CNC(=O)c2cc(CNC3CCNC3)ccc2O)cc1` (stereo not given), the growth inhibition in experiment [1] was 1%; in experiment [4], 94% (active). Moreover, the inhibition in experiment [2] is 0%; in experiment [3], -6%. For the same molecule, the result in experiment [5], in experiment [6], in experiment [7] and in experiment [8] was inactive.
`O=C(Nc1ccc(Cn2nc(Cl)c(N3CCCNCC3)cc2=O)cc1)c1ccc(-c2ccccc2)cc1`: the growth inhibition in experiment [1] is 35%; in experiment [4], 87% (active). In addition, the results for the inhibition in experiment [2] and in experiment [3] were 93% (active) and 0%, respectively. Also, the result in experiment [5], in experiment [6], in experiment [7] and in experiment [8] was inactive.
On to `CC(C)c1ncc(-c2ccncc2)c(C2CCC(CNC(=O)c3cccnc3)CC2)n1` (stereo not given), for which the growth inhibition in experiment [1] is 88% (active); in experiment [4], 89% (active). Also, the inhibition was -14% in experiment [2] and 1% in experiment [3]. The outcome in experiment [5], in experiment [6], in experiment [7] and in experiment [8] was inactive.
On to `O=C(Nc1cc(F)cc(F)c1)N1CCOC(CCN2CCC3(CCc4ccccc43)CC2)(c2ccc(Cl)c(Cl)c2)C1` (stereo not given), for which the growth inhibition in experiment [1] is 86% (active); in experiment [4] it was 100% (active). Besides, the inhibition in experiment [2] was 32%; in experiment [3] it was 4%. Besides, the outcome in experiment [5], in experiment [6], in experiment [7] and in experiment [8] was inactive.
`OC(CNc1ccnc(Nc2cccc(Cl)c2)n1)c1ccccc1C(F)(F)F` (stereo not given): the values for the growth inhibition in experiment [1] and in experiment [4] were 36% and 95% (active), respectively. Moreover, the inhibition was 40% in experiment [2] and 0% in experiment [3]. The outcome in experiment [5], in experiment [6], in experiment [7] and in experiment [8] was inactive.
For the molecule `c1ccc(Oc2ccc(Nc3ccnc4cc(-c5csc(CN6CCCCC6)n5)ccc34)cc2)nc1`, the growth inhibition was 95% (active) in experiment [1] and 100% (active) in experiment [4]. Also, the inhibition in experiment [2] was 22%; in experiment [3] it was -7%. Moreover, the result in experiment [5], in experiment [6], in experiment [7] and in experiment [8] was inactive.
For the molecule `Nc1nc(N)c2cc(S(=O)(=O)c3ccc4ccccc4c3)ccc2n1`, the growth inhibition was 51% (active) in experiment [1] and 95% (active) in experiment [4]. In addition, the results for the inhibition in experiment [2] and in experiment [3] were 14% and 3%, respectively. The outcome in experiment [5], in experiment [6], in experiment [7] and in experiment [8] was inactive.
Turning to `Cc1ccc(-n2c(=O)c3cccnc3n2CC(=O)Nc2cccc(C)c2C)cc1`, the growth inhibition is 20% in experiment [1] and 96% (active) in experiment [4]. Also, the inhibition is 9% in experiment [2] and -3% in experiment [3]. For the same molecule, the result in experiment [5], in experiment [6], in experiment [7] and in experiment [8] was inactive.
For `CC(Oc1ccc(NC(=O)c2cccs2)cc1)C(=O)c1ccc(Cl)cc1` (stereo not given), the growth inhibition in experiment [1] was 83% (active); in experiment [4] it was 92% (active). Also, the results for the inhibition in experiment [2] and in experiment [3] were -1% and 1%, respectively. Besides, the result in experiment [5], in experiment [6], in experiment [7] and in experiment [8] was inactive.
With `COCCNCc1ccc(-c2ccc3c(Nc4ccc(Cl)cc4F)ccnc3c2)o1`, the growth inhibition in experiment [1] and in experiment [4] was 100% (active) in each case. Besides, the inhibition in experiment [2] is 15%; in experiment [3] it was -2%. Moreover, the outcome in experiment [5], in experiment [6], in experiment [7] and in experiment [8] was inactive.
